High-throughput results deposited in PubChem by National Center for Advancing Translational Sciences (NCATS).
This is one part of a sample in which hits are shown more often than they occur.
Sm TGR inh = qHTS Assay for the Inhibitors of Schistosoma Mansoni Peroxiredoxins; hit rate 3% among 360,000; purified TGR, DTNB reduction, TNB absorbance 405 nm; Potency, µM (series often up to 114 µM), for inactives: top-dose activity change, negative = inhibition, most hits filed as inhibitors; Schistosoma mansoni thioredoxin glutathione reductase (TGR), Q962Y6; note: potency is the fitted concentration of half-maximal effect; % is set by controls: 0 for no effect and ±100 for the full control effect; nearly all actives have a fitted effect of over 60% in size
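TGR 20 nM + NADPH 100 uM (dispensed conc.), cpd preinc 15 min RT; start with NADPH (500 uM addition) then DTNB (15 mM addition). Kinetic TNB absorbance, 405 nm filter. Four-parameter Hill fit across titration.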
Shiga toxin inh = A qHTS for Small Molecule Inhibitors of Shiga Toxin. Vero cells, Shiga toxin protein synthesis inhibition reporter. hit rate 9.2% among 290,000. inhibition, % at 38.7 µM; in the data active = inhibition mostly above about 28%, no sharp cut-off; inactive = mostly below about 43%; note: 0% is about no effect
FBPA Giardia inh = qHTS Assay for Inhibitors of Fructose-1,6-bisphosphate Aldolase from Giardia Lamblia | A8B2U2 | purified Giardia FBPA | Potency, µM (highest dose often 59.6 µM), inactives show top-dose activity, negative = inhibition, usual class: inhibitors | hit rate 0.71% among 290,000; note: potency is the fitted concentration of half-maximal effect; % is set by controls: 0 for no effect and ±100 for the full control effect; nearly all actives have a fitted effect of over 55% in size
Target sequence (A8B2U2 whole entry, looked up): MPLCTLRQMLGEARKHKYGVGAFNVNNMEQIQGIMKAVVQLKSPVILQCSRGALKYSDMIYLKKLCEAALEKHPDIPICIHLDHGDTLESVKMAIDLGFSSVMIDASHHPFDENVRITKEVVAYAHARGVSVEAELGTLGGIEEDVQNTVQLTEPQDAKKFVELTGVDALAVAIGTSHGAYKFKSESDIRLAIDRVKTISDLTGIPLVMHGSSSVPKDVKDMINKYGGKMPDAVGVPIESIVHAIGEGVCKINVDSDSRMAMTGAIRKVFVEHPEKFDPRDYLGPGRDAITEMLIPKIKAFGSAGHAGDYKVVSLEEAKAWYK
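Giardia FBPA (40 nM reagent) was preincubated 10 min at RT with compound (up to 57.5 uM final), then substrate plus GAPDH/TPI/NAD/arsenate coupling system with diaphorase/resazurin was added; resorufin fluorescence (525/598 nm) was read after 20 min.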
TbPYK inhibitor = qHTS of Trypanosoma Brucei Inhibitors; hit rate 0.12% among 410,000; pyruvate kinase (Trypanosoma brucei), Q57TT1; Potency, µM (doses to about 76.8 µM), without a hit: at the top dose activity, negative = inhibition, usual class: inhibitors; TbPYK enzyme, Kinase-Glo Plus ATP luminescence, 45 min; note: potency is the fitted concentration of half-maximal effect; % is set by controls: 0 for no effect and ±100 for the full control effect; nearly all actives have a fitted effect of over 50% in size
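Luminescence from Kinase-Glo Plus, added after a 45-minute room-temperature reaction, served as the end-point read-out. The enzyme and substrate were preincubated with compound before ADP (130 uM final) initiated turnover. Concentration-effect curves came from normalized qHTS data.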
LmPK inhibitor = qHTS Assay for Inhibitors of Leishmania Mexicana Pyruvate Kinase (LmPK); Q27686; purified LmPK, Kinase-Glo ATP luminescence, 1 h; Potency, µM (highest dose often 57.5 µM), inactives show top-dose activity change, negative = inhibition, hits mostly inhibitors; hit rate 0.37% among 290,000; AID 1721, 2009; note: potency is the fitted concentration of half-maximal effect; % is set by controls: 0 for no effect and ±100 for the full control effect
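0.1 nM LmPK, 0.5 mM PEP, 0.1 mM ADP; 50 mM imidazole pH 7.2, 7 mM MgCl2, 50 mM KCl; 1 h RT. Kinase-Glo luminescence readout, normalized to no-enzyme (full inhibition) and uninhibited wells.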
CHX counter = Cycloheximide Counterscreen for Small Molecule Inhibitors of Shiga Toxin | cell reporter, cycloheximide protein synthesis inhibition counterscreen | max response, % | hit rate 12% among 300,000; in the data active = max response mostly above about 13%, no sharp cut-off; inactive = mostly below about 14%; note: read at 38.3 µM for the half of the compounds with a filed dose; 0% is about no effect
* = called active by the depositor; i = inactive; ? = inconclusive; · = no result shown; ! = a repeat was not active; [ ] = another dose, or the depositor's remark. Unless noted, calls come from the whole dose curve; as a rule, active = well fitted curve in the direction sought with a large enough effect; inconclusive = small, poorly fitted or top-dose-only effect, or another doubt; inactive = no such curve, though single readings can be large; an effect the other way counts as inactive or inconclusive.

SMILES	Sm TGR inh	Shiga toxin inh	FBPA Giardia inh	TbPYK inhibitor	LmPK inhibitor	CHX counter
CCc1[nH]c(=O)[nH]c1C(C)S(=O)(=O)c1ccc(C)cc1 (stereo not drawn)	0.28µM*	19	-3%	-1%	10%	6
O=C(c1ncn[nH]1)N1CCN(c2nc(-c3ccccc3)cs2)CC1	-16%	49	11%	-33%	2%	15*
COc1cc(-c2nnc(CSc3nnc(Nc4ccc(Oc5ccccc5)cc4)s3)o2)cc(OC)c1OC	1%	26	2%	-16%	-5%	15*
CC1Cc2ccccc2N1C(=O)CSc1nc2ccc(NC(=O)COc3ccccc3)cc2s1 (stereo not drawn)	6%	·	·	-7%	·	·
Cc1ccc(Nc2ncnc3c2cnn3C)cc1	·	61*	-14%	-7%	-2%	27*
CCOc1ccc(NC(=O)C(C)Sc2nnc3cc(C)c4ccccc4n23)cc1 (stereo not drawn)	3%	·	·	7%	·	·
CN(C)CCN(Cc1ccccc1)S(=O)(=O)c1ccc2[nH]c(=O)ccc2c1	1%	·	·	-4%	·	·
CCOC(=O)c1cc(S(=O)(=O)Nc2ccccc2OCC)[nH]n1	-4%	·	·	-11%	·	·
O=C(CC1(O)C(=O)Nc2ccccc21)c1ccc(-n2cccc2)cc1 (stereo not drawn)	50µM*	15	2%	7%	2%	7
CCN(CC)CCN1C(=O)C(=O)/C(=C(/O)c2ccc(OC(C)C)cc2)C1c1cccs1 (stereo not drawn)	?	85*	-3%	-5%	1%	45*
COc1ccc(C(=O)/C=C/Nc2ccc([N+](=O)[O-])cc2C)cc1OC	2%	14	2%	-5%	-3%	5
C#C[C@]1(O)CC[C@H]2[C@@H]3CCC4=CCCC[C@@H]4[C@H]3C(=C)C[C@@]21CC	·	·	·	7%	·	·
Cc1ccc(CNC(=O)c2cc3c(s2)-c2ccccc2SC3)cc1	7%	·	·	0%	·	·
CCNCc1ccc(OCc2ccccc2F)c(OC)c1	25%	31	2%	6%	1%	3
O=C1CC(N2CCc3ccccc32)C(=O)N1c1ccccc1 (stereo not drawn)	3%	73*	-1%	-6%	-2%	33
N#Cc1ccc2c(c1)C[C@]1(c3ccsc3)Oc3c(c(=O)oc4ccc(F)cc34)C2O1	?	i	-23%[12.9 µM]	·	0%[11.5 µM]	-4
O=C(Nc1ccc(S(=O)(=O)NC2=NCCCCC2)cc1)C1COc2ccccc2O1 (stereo not drawn)	10%	-3	-4%	-4%	3%	-2
COc1ccc(-c2nc(CSCC(=O)N3CCN(c4cccc(C)c4C)CC3)c(C)o2)cc1OC	-4%	·	·	-3%	·	·
COc1ccc(-c2cc(C(=O)Nc3ccn(Cc4ccc(C)cc4)n3)no2)cc1OC	6%	·	·	2%	·	·
Cc1cc(-c2ccc(Cl)cc2Cl)c(C#N)c(=O)[nH]1	10%	44*	-3%	-18%	-1%	21*
C[C@H]1[C@H](NC(=O)/C(=N/OC(C)(C)C(=O)O)c2csc(N)n2)C(=O)N1S(=O)(=O)O (stereo in doubt)	·	·	-9%[21.7 µM]	0%[33.2 µM]	·	·
CCCOC1CCCN(C(=O)c2cc(COc3ccc(F)c(F)c3)on2)C1 (stereo not drawn)	0%	109*	-4%	2%	2%	44*
O=C1C(Cl)=C(NCCCN2CCOCC2)C(=O)N1CCc1ccccc1	5%	29	4%	1%	5%	24*
COc1cc(C=C2C(=O)OC(c3ccccc3)OC2=O)cc(Br)c1O (stereo not drawn)	-33%	33	-7%	4%	7%	5
O=C(N/N=C/c1ccco1)c1ccn[nH]1	6%	73*	3%	8%	-6%	44*
SMILES	Sm TGR inh	Shiga toxin inh	FBPA Giardia inh	TbPYK inhibitor	LmPK inhibitor	CHX counter
NC1=NC2(CCCCC2)n2c(nc3ccccc32)N1	7%	-3	?	1%	-13%	10
CCc1ccc(N2C(=O)C(Cl)=C(N3CCOCC3)C2=O)cc1	4%	10	1%	-10%	2%	-2
CCOc1ccc(NC(=O)c2ccc(NC(=O)N3CCSc4ncccc43)cc2)cc1	0%	·	·	-1%[15.4 µM]	·	·
c1ccc2c(SCc3cn4ccccc4n3)nncc2c1	-11%	76	-17%	0%	-8%	38*
Cn1cccc1/C=N/n1c(-c2ccco2)n[nH]c1=S	·	-12	-19%	?	-5%	-4
COc1cccc(/C=N/N2CCN(C)CC2)c1	0%	19	4%	-2%	-12%	29*
COc1ccc(CN2CCN(Cc3ccc(Br)cc3)CC2)c(OC)c1OC	5%	-3	?	-7%	2%	7
COc1cccc(C(=O)Nc2ccc(F)cc2F)c1	2%	59*	1%	-19%	-27%	39*
CN(C)/C=N/c1[nH]ncc1C#N	1%	28	4%	-3%	1%	-9
Cc1ccc(-c2nc(C(=O)NCc3ccccc3Cl)c3n2CCCCC3)cc1	-1%	·	·	-7%	·	·
O=C(Nc1cccnc1Cl)c1cc2ccccc2o1	-14%	66*	9%	3%	-12%	38*
O=C(COC(=O)C1CCCCC1C(=O)N1CCc2ccccc21)NCc1ccco1 (stereo not drawn)	25µM*	-12	-6%	5%	-4%	2
O=C1NC(=O)C(=Cc2ccc(Sc3ccccc3)o2)C(=O)N1	50µM*	34	-19%	40µM*	?	20*
CC1CCCCC1NC(=O)COC(=O)c1c2c(nc3ccccc13)/C(=C/c1ccco1)CC2 (stereo not drawn)	14µM*	-13	-15%	-9%	1%	10
CC(C)Oc1cccc(C(=O)Nc2ccc(Br)cc2F)c1	0%	107*	0%	3%	0%	65*
O=C(NCC(=O)N1CCCC1)c1ccc(Cl)cc1	-21%	27*	4%	-7%	2%	16*
O=C1CCC[C@@H]2CC(NCc3ccc(Cl)c(Cl)c3)C[C@@H]3CCN1[C@H]23 (stereo partly drawn)	·	i	4%[89.2 µM]	·	·	-5
COc1ccc(Cn2c3nc4ccccc4nc3c3c(=O)n(Cc4ccco4)cnc32)cc1	16µM*	33	-6%	·	-5%	11
O=[N+]([O-])c1cc(-c2nc(-c3ccccn3)no2)ccc1NCc1ccccc1	0%	·	·	2%	·	·
COCCCn1c2nc3ccccc3nc2c2c(=O)n(-c3ccccc3OC)cnc21	3%	-14	0%	-1%	-2%	-1
Cc1ccc2nc(NC(=O)CNS(=O)(=O)c3ccc(Br)s3)sc2c1	0%	15	9%	-2%	8%	22*
CO[C@@H]1COC(=O)CCC[C@@H](C)[C@H](OC)COC(=O)[C@H](Cc2ccccc2)NC(=O)C/C=C\[C@H]1C	·	·	-2%[12.9 µM]	·	·	·
CSCC[C@H](NC(=O)OC(C)(C)C)C(=O)N1CCC(C(=O)N[C@@H](C)C(=O)NC(C)c2ccccc2)CC1 (stereo partly drawn)	-8%	-5	-2%	2%	-10%	-3
O=S(=O)(Nc1ccc(-c2nc3cccnc3s2)cc1)c1cccs1	-3%	36	-1%	-10%	-2%	28*
O=C(NCCCN1CCCC1=O)c1sc2ccccc2c1Cl	8%	39*	·	15%	5%	29*
Cn1c(COc2ccccc2O)[n+](C)c2ccccc21	-17%	4	-2%	-1%	-1%	-5
